Screening data from PubChem.
Only some compounds are listed: those with a hit (about 7.8% of all), similar ones and a draw of the others.
Vaccinia Venus = vaccinia inhibition (Venus reporter); Vaccinia virus Venus reporter expression, fluorescence; Potency, µM (series often up to 36.5 µM), most hits filed as inhibitors; 0.46% of 330,000 active; AID 720580; calls by dose curve; tested in A549 cells; note: nearly all actives have a fitted effect of over 30% in size
HCV inhibitor = HCV inhibition; Huh7.5.1 HCVcc-Cre infection, luciferase reporter, 44 h; Potency, µM (series often up to 41.8 µM), hits mostly inhibitors; 3.4% of 340,000 active; active = well fitted inhibition curve with a large enough effect; inconclusive = small, poorly fitted or top-dose-only effect, or another doubt; inactive = no such curve, though single readings can be large or run the other way
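1,000 cells/well; 4 h culture; + compound; + HCVcc-Cre (~0.5 moi); 44 h; luciferase substrate, RT 15 min; read 15 sec.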
Lassa entry inh = Lassa virus entry inhibition | Lassa virus pseudotype entry inhibition, cell reporter | Potency, µM (titrated, usually from 37.9 µM), actives largely listed as inhibitors | 1.2% of 300,000 active | AID 540256; calls by dose curve; tested in HEK293 cells; note: nearly all actives have a fitted effect of over 50% in size
Vaccinia mCherry = vaccinia inhibition (mCherry reporter); Potency, µM (top dose mostly 36.5 µM), most hits filed as inhibitors; 0.63% of 310,000 active; Vaccinia virus mCherry reporter infection, fluorescence; AID 720579; calls by dose curve; tested in A549 cells; note: nearly all actives have a fitted effect of over 35% in size
HCMV inh = human cytomegalovirus inhibition; AID 1259415; 4.5% of 410,000 active; HFF cells, HCMV-luciferase reporter, 72 h; active compounds read low; activity change, negative = inhibition, % at 57.5 µM; in the data active = activity change below about -60%; inconclusive = no clear call, values can overlap the other calls; inactive = above about -39%
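Compounds were evaluated in HFFs infected with an HCMV luciferase reporter virus (MOI 1 PFU/cell). Luciferase in lysates collected 72 h post infection served as the replication measure.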
MARV entry inh = Marburg virus entry inhibition | Marburg virus pseudotyped entry inhibition, cell reporter | Potency, µM (doses to about 37.8 µM), hits mostly inhibitors | 1.8% of 300,000 active | AID 540276; calls by dose curve; tested in HEK293 cells
Numbers stand for hits; n = inactive; u = inconclusive; x = not tested or not shown; ! = not confirmed by another sample; [ ] = another dose, or the depositor's remark.

SMILES	Vaccinia Venus	HCV inhibitor	Lassa entry inh	Vaccinia mCherry	HCMV inh	MARV entry inh
COC(=O)C1=C(c2ccc(-c3ccccc3)c(F)c2)C[C@@H]2CC[C@H]1N2C(=O)NCCO	n	u	x	u	n	x
Cc1cc(Cl)c(S(=O)(=O)N2CCCCCC2)cc1OCC(N)=O	n	n	n	u	n	n
Cc1ccc(CNC(=O)c2cnn3c(C)c(Cc4c(F)cccc4Cl)c(C)nc23)cc1	n	x	n	n	n	x
NC(=O)C1CCN(c2ccc(S(=O)(=O)N3CCC(Cc4ccccc4)CC3)cn2)CC1	n	u	u	n	-67.3	u
Cc1ccc(S(=O)(=O)CCC(=O)OCCOc2ccc(Br)cc2)cc1	n	x	x	n	n	x
CCOc1ccccc1/C=N/Nc1nc(C)cc(=O)[nH]1	x	n	x	x	x	x
COc1cccc(/C=N/Nc2ccnc(=O)[nH]2)c1O	u	2.2µM	u	0.79µM	-94	u
O=c1[nH]c2ccccc2n1C1CCN(C(CCc2ccccc2)c2nnnn2C2CCCC2)CC1 (stereo not given)	u	x	x	u	-102	x
Cc1cc(Cl)ccc1OCCCC(=O)NO	n	7.08µM	u	n	n	n
Cc1ccccc1NC(=S)NCCc1ccc(S(N)(=O)=O)cc1	n	n	n	n	n	u
Cc1ccc(C)c(NC(=O)C(Sc2nc3ccc(C)cc3[nH]2)c2ccccc2)c1 (stereo not given)	u	u	u	n	-73.7	8.91µM
O=c1nccc(N/N=C/c2ccccc2O)[nH]1	u	u	u	1µM	-91	5.6µM
COC(=O)c1cnc(N2CCN(c3ccc(OC)cc3)CC2)c2ccccc12	n[7.34 µM]	x	n	n[7.34 µM]	u	x
COc1ccc(OC)c(Nc2nc(-c3sc(NC(=O)CC(C)C)nc3C)cs2)c1	u	2.82µM	x	u	u	x
O=C(CSc1nc(=O)[nH]c2c1CCCC2)NCc1ccc(F)cc1	n[7.34 µM]	x	n	n[7.34 µM]	n	x
CC(C(=O)Nc1ccc(Br)cc1C(=O)c1ccccc1)N1CCCCC1 (stereo not given)	x	u	n	x	n	u
Cc1nn(-c2ccccc2)c2c1C(O)n1c(nc3ccccc31)S2 (stereo not given)	n	11.2µM	u	n	n	u
COc1cc(Nc2nc3c(S(=O)(=O)c4ccccc4)nnn3c3ccc(Cl)cc23)cc(OC)c1	n	x	x	n	n	n
Cc1ncc2c(c1CNC(=O)c1ccc3c(c1)OCO3)CCN(C(=O)c1ccoc1)C2	n	x	x	n	x	x
CCN(CC)CCOCCOC(=O)C1(c2ccccc2)CCCC1	n	n	u	n	n	16µM
O=C(c1ccc(Oc2ccc([N+](=O)[O-])cc2Cl)cc1)N1CCCC1	n	n	n	n	u	n
CCOc1ccc2c(c1)c(=O)c(C(=O)c1ccc(CC)cc1)cn2CC(=O)Nc1ccccc1C	u	x	n	n	n	n
COc1cc2c(cc1NC(=O)CCCCCN1C(=O)CCC1=O)oc1ccccc12	x	3.5µM	n	x	n	n
S=C(NCc1ccccc1)Nc1ccncc1	n	1.78µM	u	n	u	n
COc1ccc(NC(=O)CC2SC(N3CCCC3)=NC2=O)cc1Cl (stereo not given)	x	n	x	x	n	x
SMILES	Vaccinia Venus	HCV inhibitor	Lassa entry inh	Vaccinia mCherry	HCMV inh	MARV entry inh
O=C(c1ccccc1)n1nc(-c2ccco2)nc1NCc1ccccc1Cl	n	x	n	n	n	n
CC(C)(C)c1ccc(OCc2ccc(C(=O)N/N=C/c3ccc(O)c(O)c3)cc2)cc1	n	5.6µM	u	n	n	u
Cc1nc(C(=O)NNC(=O)c2ccc(C(F)(F)F)cc2)cs1	n	u	n	u	-89.2	u
Cc1ccc(Cn2c(C)c(CNCc3ccc(OC(C)C)cc3)c(C(=O)O)c2C)cc1	n	x	n	n	n	u
Cc1ccc(S(=O)(=O)NCCc2nnc3ccc(SCc4cccc(F)c4)nn23)cc1	n	x	n	n	n	x
C/C(=N\NC(=O)c1ccc(CN2CCOCC2)cc1)c1ccc([N+](=O)[O-])cc1	n	11.2µM	n	n	u	n
O=[N+]([O-])c1ccc(S(=O)(=O)N2CCN=C2SCc2cccnc2)cc1	u	n	u	u	-73	n
Cc1cccc(C)c1N=CN1c2ccccc2-n2cccc2C1c1ccc([N+](=O)[O-])cc1 (stereo not given)	x	x	x	x	n	x
CN(C)CCNc1nc(-c2ccco2)c2c(c1C#N)CC(C)(C)OC2	x	u	n	x	-100.4	n
Cc1ccc(S(=O)(=O)N(Cc2ccccc2)c2ccccc2C(=O)Nc2ccccc2C(=O)NCc2ccco2)cc1	x	n	n	x	u	16µM
CC(=O)Nc1ccc(C(=O)Nc2cc(C(F)(F)F)ccc2-n2cnc3ccccc32)cc1	n	n	n	n	n	u
Cc1onc(-c2ccccc2)c1-c1ccnn1S(=O)(=O)c1ccc(Cl)cc1	n	n	n	n	n	n
COc1ccc(CNC(=O)c2cc3oc4ccccc4c3n2C)cc1OC	n	x	x	n	u	5µM
N=c1c2c(-c3ccccc3)c(-c3ccccc3)n(Cc3ccco3)c2ncn1Cc1ccco1	11µM	16µM	u	x	n	u
CC(C)N(Cc1ccccc1)C(=O)CN1C(=O)COc2ccc(S(=O)(=O)N3CCCCCC3)cc21	n	u	n	n	-81.0	n
Cc1cc(C)n2nc(SCC(=O)c3cc(C)n(-c4cc(C)on4)c3C)nc2n1	u	4.47µM	n	n	u	n
COc1cc2c(cc1OC)n(CC(=O)c1ccc(F)cc1)c(=O)n1nc(CCn3nc(C)cc3C)nc21	n	x	u	n	u	x
Cc1nc2c(C(=O)NC(C)c3ccccc3)cnn2c(C)c1Cc1ccccc1 (stereo not given)	u	x	u	n	-85.6	x
COc1c(C=O)c(O)cc2c1C(=O)c1ccccc1C2=O	n	x	x	n	x	x
CCC1CN(C(=O)N2CCC(C(=O)NCCC3=CCCCC3)CC2)c2cc(C)ccc2O1 (stereo not given)	n	x	n	n	n	x
COc1cccc(C(c2nnnn2Cc2ccccc2)N2CCN(C(=O)c3ccco3)CC2)c1OC (stereo not given)	n	n	n	x	n	n
CCOc1cc(/C=C2\CCC/C(=C\c3cc(Cl)c(O)c(OCC)c3)C2=O)cc(Cl)c1O	n	u	8.9µM	n	-98	11µM
CSCCC(C(=O)NC(C)(C)C)n1c(-c2cccc(NC(C)=O)c2)nc2ccccc21 (stereo not given)	n	x	x	n	n	x
Cc1c(C(=O)NCc2ccccc2Cl)sc2ncnc(N(C)C3CCCCC3)c12	n	x	u	n	u	x
Cc1cc(Cl)c(S(=O)(=O)N2CCN(c3ccccn3)CC2)cc1OCC(=O)NC1CCCCC1	x	10µM	x	x	-76.9	x
CCCCNc1nc(=S)n(-c2ccccc2)c(C)c1C(C)=O	u	u	n	n	-99	u
COc1cccc(CNC(=O)c2ccc(Cn3c(SCc4ccccc4)nc4cccnc43)cc2)c1	n	x	u	n	n	x
Nc1nc(NCCc2ccccc2)c2[nH]cnc2n1	n	x	x	n	x	x
